In the library only some 8% were active in any assay of this set; here they are far more common.
ELG1 DNA repair: qHTS screen for small molecules that inhibit ELG1-dependent DNA repair in human embryonic kidney (HEK293T) cells expressing luciferase-tagged ELG1. HEK293T ELG1-luciferase reporter, luminescence, 16 h; DNA damage induced by 5-fluorouridine. Potency, µM (highest dose often 46.1 µM), for the others: top-dose activity change, negative = inhibition, usual class: inhibitors. 330,000 compounds, 2.3% hits; also: potency is read from the fitted curve at half-maximal effect; nearly all actives have a fitted effect of over 55% in size
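HEK293T cells expressing luciferase-tagged ELG1 (2,000/well) received 5-Fluorouridine plus compound or DMSO for 16 hr at 37 °C. Luciferase was read by ONE-Glo luminescence after 30 min at room temperature.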
RORgamma inh: qHTS for inhibitors of ROR gamma transcriptional activity. Nuclear receptor ROR-gamma (Mus musculus), P51450. 310,000 compounds, 5.4% hits. AID 2551, 2010. Drosophila S2 Gal4-RORgamma UAS-luciferase reporter, 20 h. Potency, µM (series often up to 53.6 µM), for inactives: at the top dose activity change, negative = inhibition, usual class: inhibitors; also: potency is read from the fitted curve at half-maximal effect; nearly all actives have a fitted effect of over 60% in size
Target sequence (P51450 whole entry, looked up, the tested form may be a part): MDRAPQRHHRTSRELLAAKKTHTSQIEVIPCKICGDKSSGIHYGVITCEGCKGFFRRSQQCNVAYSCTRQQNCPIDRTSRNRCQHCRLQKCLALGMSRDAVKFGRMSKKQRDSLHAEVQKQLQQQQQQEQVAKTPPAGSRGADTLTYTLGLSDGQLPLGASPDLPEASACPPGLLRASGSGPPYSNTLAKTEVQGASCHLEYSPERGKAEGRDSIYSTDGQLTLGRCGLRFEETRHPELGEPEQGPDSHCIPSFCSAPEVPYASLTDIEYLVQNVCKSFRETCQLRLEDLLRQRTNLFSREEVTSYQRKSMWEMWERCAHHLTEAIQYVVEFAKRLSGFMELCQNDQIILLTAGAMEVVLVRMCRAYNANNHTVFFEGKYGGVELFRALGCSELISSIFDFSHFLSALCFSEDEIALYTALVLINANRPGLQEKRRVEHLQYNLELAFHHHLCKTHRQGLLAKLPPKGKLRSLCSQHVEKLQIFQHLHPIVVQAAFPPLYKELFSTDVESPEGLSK
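Schneider cells (Drosophila), stable Gal4 DBD–ROR gamma + UAS-luc; 1 hr cmpd preincubation; Cu2+ induction 700 uM final; 20 hr ambient; luminescence.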
TSHR antagonist: Antagonists of the Thyroid Stimulating Hormone Receptor: HTS campaign; Thyrotropin receptor (Homo sapiens), P16473; TSHR-expressing cells, TSH-stimulated cAMP HTRF, 2 h; hits give low values; activity change, negative = inhibition, % at 11.5 µM; 330,000 compounds, 0.2% hits; AID 504810, 2011;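 active = activity change below a set negative limit, meaning inhibition stronger than a set level, cut at about -70% in these data; inconclusive = activity change between two set negative limits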
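TSHR-expressing cells were treated with compounds, then stimulated with TSH at EC80 (4nM final) for 2 hours at 37 deg C. Cellular cAMP was measured by HTRF competition between lysate cAMP and cAMP-d2 for a cryptate-labelled anti-cAMP antibody.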
Coupling enz: qHTS Assay for Inhibitors of Fructose-1,6-bisphosphate Aldolase from Giardia Lamblia: Coupling assay counterscreen; AID 2472, 2010; activity change, negative = inhibition, % at 58.2 µM, hits read low; 290,000 compounds, 0.67% hits; coupling enzyme system counterscreen, AmpLite Red fluorescence; in the data active = activity change below about -30%
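Counterscreen of the coupled detection system alone, without aldolase: glyceraldehyde-3-phosphate coupling enzymes plus AmpLite Red readout. Compounds at 57.5 uM final, 10 min RT preincubation, 20 min RT reaction, fluorescence 525/598 nm.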
Gal4-VP16 FLuc: VP16 counterscreen qHTS for inhibitors of ROR gamma transcriptional activity; 310,000 compounds, 3.5% hits; Drosophila S2 Gal4-VP16 UAS-luciferase, luminescence, 20 h; Potency, µM (series often up to 53.6 µM), for inactives: at the top dose activity, negative = inhibition, usual class: inhibitors;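 also: Gal4-VP16 expression switched on by copper sulfate through the metallothionein promoter; potency is read from the fitted curve at half-maximal effect; nearly all actives have a fitted effect of over 50% in size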
The depositor's hits bear a star; ? = inconclusive; . = not tested or not shown. Unless noted, calls follow the shape of the dose curve; as a rule, active = well fitted curve in the direction sought with a large enough effect; inconclusive = small, poorly fitted or top-dose-only effect, or another doubt; inactive = no such curve, though single readings can be large; an effect the other way counts as inactive or inconclusive. % is scaled to controls: 0 for no effect and ±100 for the full control effect.

SMILES	ELG1 DNA repair	RORgamma inh	TSHR antagonist	Coupling enz	Gal4-VP16 FLuc
CCn1nc(C)cc1C(=O)N1CCCC(C(=O)c2ccc(OC)cc2C)C1 (stereo unspecified)	?	-2%	-3	4	6%
COc1cc(C(=O)Nc2cccc(NC(=O)c3ccccc3)c2)cc(OC)c1OC	?	43%	12	0	-1%
COc1cccc(OC)c1C(=O)NC(=S)Nc1ccc2c(c1)OCCO2	?	13µM*	-1	0	-15%
COc1ccc(CCOC(=O)c2ccc(N)c([N+](=O)[O-])c2)cc1	-20%	44%	-14	.	?
Cc1nc2cc(C(=O)OCC(=O)NC(C)C(C)C)ccc2n1-c1ccccc1 (stereo unspecified)	?	-27%	8	11	28µM*
COc1ccc(OCC(=O)NNc2c3ccccc3nc3ccccc23)cc1	?	0.35µM*	-20	1	7.1µM*
CCCCc1c(C)nc2nc(SCc3ccc(Cl)cc3)[nH]n2c1=O	2%	?	-49	8	3%
CC1CCCN(S(=O)(=O)c2ccc(C(=O)Nc3ccccc3-c3nc4ccccc4[nH]3)cc2)C1 (stereo unspecified)	?	-3%	-2	0	-9%
COc1ccc(C(=O)CNc2ccccc2Br)cc1	?	1.8µM*	-9	-3	?
CCCOc1c(Br)cc(C(=O)OCC(=O)NC(=O)c2cccn2C)cc1OC	8%	.	-13	.	.
N=c1ccn(Cc2cccc(Cl)c2)cc1	?	0%	11	4	?
Cc1nn(CC(=O)N/N=C/c2cccs2)c(C)c1[N+](=O)[O-]	3%	?	-7	-1	-27%
Clc1ccc(C2CC(c3cccs3)n3ncnc3N2)c(Cl)c1 (stereo unspecified)	0%	11µM*	0	2	?
CC(OC(=O)c1nsc(Cl)c1Cl)C(=O)NCCc1ccccc1 (stereo unspecified)	11%	-11%	0	1	2%
COCC(C)NC(=O)NC1(C(F)(F)F)Oc2ccc(Cl)cc2O1 (stereo unspecified)	-2%	10µM*	4	2	11µM*
CC1Cc2ccccc2N1CC(=O)Nc1ccc(Cl)c(S(=O)(=O)N(C)C)c1 (stereo unspecified)	23µM*	16%	-6	0	8%
O=C(O)Cc1sc(N/N=C\c2ccccc2)nc1-c1ccccc1	14%	-28%	-8	0	-25%
O=C(O)[C@@H]1CC(O)CN1C(=O)CCc1c[nH]c2ccccc12 (stereo partly specified)	?	33%	8	2	4%
Cc1ccc2nc3n(c(=O)c2c1)-c1cc(Cl)ccc1C(=O)NC3Cc1ccc(O)cc1 (stereo unspecified)	4%	.	13	.	.
CC(C)Oc1cccc(C(=O)NC(=S)N2CCN(c3ccc(C(F)(F)F)cc3[N+](=O)[O-])CC2)c1	?	0.45µM*	-9	-1	1.1µM*
CC(=O)N1CCN(c2ccc(NC(=O)c3ccco3)cc2)CC1	?	-24%	0	-4	-10%
CC1(C)Cc2c(sc3nn[nH]c(=O)c23)CO1	7%	8%	2	4	15%
O=C(N/N=C\c1ccc(Sc2ccccn2)o1)c1cccc(F)c1	1%	10µM*	12	1	-15%
O=C(O)c1ccc(/C=N/NC(=S)NC2CCCCC2)cc1	?	-23%	-14	5	10%
CC(C)Oc1ccc(C(=O)Nc2ccc(N3CCN(C(=O)c4ccco4)CC3)cc2)cc1	-5%	?	-21	3	21%
N=C1SCC(=O)N1/N=C/c1ccccc1	?	11µM*	10	8	?
CNc1nc(-c2ccccc2)[n+](-c2ccc(C)cc2)s1	-7%	7.9µM*	26	0	7.1µM*
O=C(NC(=S)N1CCN(C/C=C/c2ccccc2)CC1)c1c(F)cccc1F	-4%	1.3µM*	-6	1	2.8µM*
O=C(OCn1ncc(Br)c(Br)c1=O)c1ccccc1Cl	?	6.3µM*	-5	5	5.6µM*
